Measured values reported in PubChem BioAssay (NCATS).
Where “and” joins values, the source holds several entries; their conditions need not be identical. Equal values may be shown once. Calls of active or inactive are those of the source. Unless noted, the call rests on the fitted dose curve.

Legend:
[1] = molecular target: Estrogen receptor (Homo sapiens) (UniProt P03372); assay: qHTS assay for small molecule antagonists of estrogen receptor alpha signaling (AID 588513; active means well fitted curve in the direction sought with a large enough effect in the signal ratio, with a control signal flat, not every such curve was filed as active; inconclusive means small, poorly fitted or top-dose-only effect, or effect the other way, or a change in a side signal; inactive means no such curve, though single readings can be large or run the other way; the % refers to the signal ratio; further: potency means the concentration at half of the fitted maximal effect)
In short: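 Antagonist-mode qHTS in ER-alpha-UAS-bla HEK 293 cells: compound titration, 0.5nM estradiol for 18 h, CCF4 fluorescence, Hill-derived IC50.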

[2] = molecular target: Estrogen receptor (Homo sapiens) (UniProt P03372); assay: qHTS assay for small molecule agonists of estrogen receptor alpha signaling (AID 588514); further: nearly all actives have a fitted effect of over 70% in size; further: potency means the concentration at half of the fitted maximal effect;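 on activation: 0% = vehicle only and 100% = reference agonist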
In short: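 Read-out: CCF4 fluorescence from a beta-lactamase reporter in ER-alpha-UAS-bla HEK 293 cells after 18 hrs of compound exposure at 37 C. Normalized to 20 nM 17-beta-estradiol (100%) and DMSO (0%).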

[3] = molecular target: Glucocorticoid receptor (Homo sapiens) (UniProt P04150); assay: qHTS assay for small molecule agonists of glucocorticoid receptor signaling (AID 588532; active means well fitted curve in the direction sought with a large enough effect in the signal ratio, with a control signal flat; inconclusive means small, poorly fitted or top-dose-only effect, or a change in a side signal; inactive means no such curve, though single readings can be large or run the other way; the % refers to the signal ratio;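 further: 100% = dexamethasone at 0.1 µM and 0% = DMSO only wells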); conditions: HeLa MMTV-bla, beta-lactamase ratio, agonist, 18 h; activation: stronger effect = higher value, percent of dexamethasone control, DMSO zero
In short: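 Quantitative HTS using CellSensor MMTV-bla HeLa cells in charcoal/dextran-treated serum; compounds tested up to 92 uM. After 18 h at 37 C, CCF4 dye reported reporter induction.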

[4] = molecular target: Peroxisome proliferator-activated receptor delta (Homo sapiens) (UniProt Q03181); assay: qHTS assay for small molecule agonists of peroxisome proliferator-activated receptor delta signaling (AID 588534);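 further: 0% = DMSO basal wells and 100% = positive control agonist at 10 µM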
In short: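 Titration series tested in agonist mode on beta-lactamase reporter cells; 18 hrs at 37 C after a 5 hr pre-incubation. Readout: CCF4 fluorescence, 2 hrs RT. Hill equation gives EC50 and maximal response.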

[5] = molecular target: Vitamin D3 receptor (Homo sapiens) (UniProt P11473); assay: qHTS assay for small molecule antagonists of vitamin D receptor signaling (AID 588541); further: potency means the concentration at half of the fitted maximal effect
In short: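 Antagonist-mode beta-lactamase reporter assay: HEK293T VDR-UAS-bla cells were exposed to titrated compound alongside 1-alpha,25-dihydroxyvitamin D3 at 3 nM final for 16 h. Values were normalized to the 50 nM agonist control and DMSO basal, with IC50 and efficacy from Hill equation fits.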

[6] = molecular target: Vitamin D3 receptor (Homo sapiens) (UniProt P11473); assay: qHTS assay for small molecule agonists of vitamin D receptor signaling (AID 588543);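 further: 0% = DMSO basal and 100% = reference agonist control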
In short: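 Measured: β-lactamase reporter activity (CCF4, 405 nm excitation, 460/530 nm emission) in HEK293T VDR-UAS-bla cells after 16 h compound exposure at 37 °C. Normalization against 50 nM 1α,25-dihydroxyvitamin D3 and DMSO; Hill-fit EC50.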

[7] = qHTS assay for small molecule agonists of retinoid X receptor alpha signaling (AID 588544); conditions: HEK293T RXRa-UAS-bla, beta-lactamase reporter, 18 h; 530 nm emission;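 on activation: 0% = DMSO basal wells and 100% = reference agonist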
[8] = molecular target: Retinoic acid receptor RXR-alpha (Homo sapiens) (UniProt P19793); assay: as above
[9] = molecular target: Thyroid hormone receptor beta (Homo sapiens) (UniProt P10828); assay: qHTS assay for small molecule agonists of thyroid hormone receptor beta signaling (AID 588545);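 further: 0% = DMSO only and 100% = 10 nM T3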
In short: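 TR-UAS-bla GripTite HEK 293 cells (2500/well, medium with 2% charcoal/dextran FBS) were treated in agonist mode for 18 h at 37 C, titrated. Beta-lactamase was read by CCF4 ratio after 2 h; normalized to 10 nM T3 (100%) and DMSO, Hill-fitted for EC50 and efficacy.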

[10] = qHTS assay for small molecule antagonists of retinoid X receptor alpha signaling (AID 588546; active means well fitted inhibition curve with a large enough effect in the signal ratio, with a control signal flat, not every such curve was filed as active; inconclusive means small, poorly fitted or top-dose-only effect, or effect the other way, or a change in a side signal; inactive means no such curve, though single readings can be large or run the other way; the % refers to the signal ratio; further: potency means the concentration at half of the fitted maximal effect;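 on max response: cells stimulated with 9-cis-retinoic acid as agonist; on the % scale 0 is the no-effect control and ±100 the full control effect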); conditions: HEK293T RXRa-UAS-bla, beta-lactamase ratio, antagonist mode; measured here: W530 green channel, cytotoxicity proxy
In short: (§1)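 Beta-lactamase reporter inhibition, read as CCF4 fluorescence ratio (ex 405, em 460/530 nm) after 2 h at RT. HEK293T UAS-bla cells, 2500/well, were stimulated with 9-cis-RA at 500 or 100 nM final alongside test compound for 18 h at 37 C.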

[11] = molecular target: Retinoic acid receptor RXR-alpha (Homo sapiens) (UniProt P19793); assay: as above; conditions: HEK293T RXRa-UAS-bla, beta-lactamase ratio, antagonist mode
In short: as §1

[12] = molecular target: Thyroid hormone receptor beta (Homo sapiens) (UniProt P10828); assay: qHTS assay for small molecule antagonists of thyroid hormone receptor beta signaling (AID 588547; active means well fitted inhibition curve with a large enough effect in the signal ratio, with a control signal flat, not every such curve was filed as active; inconclusive means small, poorly fitted or top-dose-only effect, or effect the other way, or a change in a side signal; the % refers to the signal ratio;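 further: cells stimulated with 0.4 nM T3 agonist during compound exposure; series mostly up to about 77 µM; on the % scale 0 is the no-effect control and ±100 the full control effect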); conditions: TR-UAS-bla HEK293, beta-lactamase ratio, antagonist mode, 18 h
In short: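 Inhibition of T3-driven (0.4nM final) beta-lactamase reporter activity was measured over 0.59 nM to 92 uM compound after 18 h at 37 C. The cells were GripTite HEK293 TR-UAS-bla in charcoal/dextran-stripped serum, with CCF4 ratio read-out and IC50 from Hill fits.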

[13] = qHTS assay for small molecule activators of the p53 signaling pathway (AID 651743; active means well fitted activation curve with a large enough effect in the signal ratio, not every such curve was filed as active; inconclusive means small, poorly fitted or top-dose-only effect, or a change in a side signal; the % refers to the signal ratio; further: series mostly up to about 92 µM; % of control where 0% means no effect); conditions: HCT-116 p53RE-bla, beta-lactamase FRET ratio, 16 h; activation: stronger effect = higher value
In short: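 A beta-lactamase reporter under p53 response element control, stably carried by HCT-116 cells, reported pathway activation. Test compounds were applied for 16 hours at 37 C, and fluorescence was measured 2 hours after adding the B/G FRET substrate.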

[14] = qHTS assay for environmental chemicals that activate the Aryl hydrocarbon Receptor (AhR) signaling pathway (AID 651777; active means well fitted curve in the direction sought with a large enough effect; inconclusive means small, poorly fitted or top-dose-only effect, or another doubt; inactive means no such curve, though single readings can be large; an effect the other way counts as inactive or inconclusive; further: % of control where 0% means no effect; nearly all actives have a fitted effect of over 15% in size); conditions: 1A2-DRE human hepatoma cells, luciferase, 24 h; activation: stronger effect = higher value
In short: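 Reporter gene assay: hepatoma cells with DRE/CYP1A2-luciferase, 24 hr compound incubation at 37 C, 5% CO2, luminescence after One-Glo (30 min, RT).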

[15] = molecular target: Peroxisome proliferator-activated receptor alpha (Homo sapiens) (UniProt Q07869); assay: qHTS assay for small molecule agonists of the peroxisome proliferator-activated receptor alpha (PPARalpha) signaling pathway (AID 651778; active means well fitted curve in the direction sought with a large enough effect; inconclusive means small, poorly fitted or top-dose-only effect, or another doubt; inactive means no such curve, though single readings can be large; an effect the other way counts as inactive or inconclusive; further: % of control where 0% means no effect); conditions: PathHunter PPARalpha complementation, chemiluminescence, 6 h; max response: stronger effect = higher value
In short: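 Chemiluminescence from complemented enzyme reported PPARalpha activation in cells after 6 hr of compound treatment at 37 C. The detection reagent was incubated for 60 min at room temperature, and compounds were scored as agonists.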

[16] = qHTS assay for small molecule agonists of the antioxidant response element (ARE) signaling pathway measured by Nrf2-dependant transcriptional activity (AID 720636; active means well fitted curve in the direction sought with a large enough effect in the repeat runs; inconclusive means weak or mixed curves; inactive means no such curve, though single readings can be large; an effect the other way counts as inactive or inconclusive; further: potency means the concentration at half of the fitted maximal effect;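 on activation: HepG2 cells with an ARE-driven luciferase reporter; % of control where 0% means no effect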)
In short: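 Nrf2-dependent transcription is measured in ARE-luc HepG2 cells: compound is applied for 16 hr at 37 C after a 6 hr attachment period, and luciferase activity is quantified by luminescence using ONE-Glo.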

[17] = qHTS assay for small molecule agonists of the antioxidant response element (ARE) signaling pathway measured by Nrf2-dependant transcriptional activity - cell viability counter screen (AID 720653; active means well fitted curve in the direction sought with a large enough effect in the repeat runs; inconclusive means weak or mixed curves; inactive means no such curve, though single readings can be large; an effect the other way counts as inactive or inconclusive; further: on the % scale 0 is the no-effect control and ±100 the full control effect); conditions: ARE-bla HepG2 viability, CellTiter-Glo ATP luminescence, 16 h; max response: stronger effect = lower value
In short: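 Cytotoxicity counter screen: intracellular ATP quantified by CellTiter-Glo luminescence in the same ARE-bla HepG2 plates, after 16 h compound exposure and a 2 h beta-lactamase substrate step.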

[18] = qHTS assay for cell viability of HEK293 cells (AID 743288; active means well fitted curve in the direction sought with a large enough effect; inconclusive means small, poorly fitted or top-dose-only effect, or another doubt; inactive means no such curve, though single readings can be large; an effect the other way counts as inactive or inconclusive; further: on the % scale 0 is the no-effect control and ±100 the full control effect; nearly all actives have a fitted effect of over 50% in size); conditions: ATP luminescence (CellTiter-Glo), 18 h; max response: stronger effect = lower value
In short: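 HEK293, 18 h, 37 C, ATP luminescence. Cells at 2,000/well were allowed at least 5 h to settle before dosing; CellTiter-Glo developed 30 min at RT.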

[19] = qHTS assay for cell viability of the p53RE-bla HCT-116 cell line (AID 743292; active means well fitted curve in the direction sought with a large enough effect; inconclusive means small, poorly fitted or top-dose-only effect, or another doubt; inactive means no such curve, though single readings can be large; an effect the other way counts as inactive or inconclusive; further: on the % scale 0 is the no-effect control and ±100 the full control effect; nearly all actives have a fitted effect of over 55% in size)
In short: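 ATP-based luminescence, 16 h compound exposure at 37 C, p53RE-bla HCT-116 cells at 4,000/well.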

[20] = molecular target: Nuclear receptor subfamily 1 group I member 2 (Rattus norvegicus) (UniProt Q9R1A7); assay: qHTS assay for small molecule activators of the rat pregnane X receptor (rPXR) signaling pathway (AID 651751; call rule not given here; further: 0% is about no effect); conditions: rPXR reporter cells, luciferase (One-Glo), 24 h
Chain of Nuclear receptor subfamily 1 group I member 2 (Rattus norvegicus) (Q9R1A7 whole entry, looked up): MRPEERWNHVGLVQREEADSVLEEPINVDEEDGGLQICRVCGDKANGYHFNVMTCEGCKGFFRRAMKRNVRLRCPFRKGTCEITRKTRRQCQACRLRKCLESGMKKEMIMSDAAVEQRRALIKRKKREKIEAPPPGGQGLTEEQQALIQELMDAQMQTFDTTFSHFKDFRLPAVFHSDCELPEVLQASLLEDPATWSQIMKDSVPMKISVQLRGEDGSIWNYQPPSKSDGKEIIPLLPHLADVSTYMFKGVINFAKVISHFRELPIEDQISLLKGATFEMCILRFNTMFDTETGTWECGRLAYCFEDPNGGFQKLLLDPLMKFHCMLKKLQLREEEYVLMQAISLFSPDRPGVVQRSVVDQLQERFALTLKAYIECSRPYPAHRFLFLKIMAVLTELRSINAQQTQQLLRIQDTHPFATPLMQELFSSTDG

Chain of Vitamin D3 receptor (Homo sapiens) (P11473 whole entry, looked up): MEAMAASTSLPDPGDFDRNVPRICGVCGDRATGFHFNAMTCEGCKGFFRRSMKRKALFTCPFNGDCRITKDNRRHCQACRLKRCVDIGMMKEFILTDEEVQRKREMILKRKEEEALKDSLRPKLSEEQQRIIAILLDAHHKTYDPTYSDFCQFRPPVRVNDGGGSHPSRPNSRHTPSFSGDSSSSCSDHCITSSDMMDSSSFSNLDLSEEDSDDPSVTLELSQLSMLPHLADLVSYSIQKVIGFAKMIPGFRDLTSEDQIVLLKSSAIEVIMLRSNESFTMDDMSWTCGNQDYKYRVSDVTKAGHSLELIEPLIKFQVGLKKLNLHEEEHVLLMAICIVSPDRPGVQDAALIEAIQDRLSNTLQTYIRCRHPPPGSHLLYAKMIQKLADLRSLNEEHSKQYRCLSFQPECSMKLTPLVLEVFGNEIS
Chain of Glucocorticoid receptor (Homo sapiens) (P04150 whole entry, looked up): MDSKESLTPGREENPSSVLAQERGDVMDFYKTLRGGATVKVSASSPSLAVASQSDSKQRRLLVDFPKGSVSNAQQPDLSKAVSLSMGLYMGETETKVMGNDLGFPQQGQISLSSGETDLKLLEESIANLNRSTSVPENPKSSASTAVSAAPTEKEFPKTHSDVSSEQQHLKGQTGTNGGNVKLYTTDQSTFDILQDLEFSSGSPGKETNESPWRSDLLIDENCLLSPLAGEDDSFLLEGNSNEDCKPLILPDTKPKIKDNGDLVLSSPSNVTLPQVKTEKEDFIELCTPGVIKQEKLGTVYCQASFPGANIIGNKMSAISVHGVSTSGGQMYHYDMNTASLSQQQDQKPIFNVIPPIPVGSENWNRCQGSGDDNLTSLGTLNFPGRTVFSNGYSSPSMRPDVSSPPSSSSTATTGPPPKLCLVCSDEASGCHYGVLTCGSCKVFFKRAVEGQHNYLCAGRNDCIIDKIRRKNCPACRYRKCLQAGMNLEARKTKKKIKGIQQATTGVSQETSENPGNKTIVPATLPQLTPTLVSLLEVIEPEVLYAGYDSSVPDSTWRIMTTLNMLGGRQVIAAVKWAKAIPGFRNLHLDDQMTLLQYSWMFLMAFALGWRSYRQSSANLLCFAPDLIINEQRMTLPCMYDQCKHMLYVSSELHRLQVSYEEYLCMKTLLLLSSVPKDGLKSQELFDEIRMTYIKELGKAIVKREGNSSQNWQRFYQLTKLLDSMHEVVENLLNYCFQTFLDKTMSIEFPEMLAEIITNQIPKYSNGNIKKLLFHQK
Chain of Estrogen receptor (Homo sapiens) (P03372 whole entry, looked up): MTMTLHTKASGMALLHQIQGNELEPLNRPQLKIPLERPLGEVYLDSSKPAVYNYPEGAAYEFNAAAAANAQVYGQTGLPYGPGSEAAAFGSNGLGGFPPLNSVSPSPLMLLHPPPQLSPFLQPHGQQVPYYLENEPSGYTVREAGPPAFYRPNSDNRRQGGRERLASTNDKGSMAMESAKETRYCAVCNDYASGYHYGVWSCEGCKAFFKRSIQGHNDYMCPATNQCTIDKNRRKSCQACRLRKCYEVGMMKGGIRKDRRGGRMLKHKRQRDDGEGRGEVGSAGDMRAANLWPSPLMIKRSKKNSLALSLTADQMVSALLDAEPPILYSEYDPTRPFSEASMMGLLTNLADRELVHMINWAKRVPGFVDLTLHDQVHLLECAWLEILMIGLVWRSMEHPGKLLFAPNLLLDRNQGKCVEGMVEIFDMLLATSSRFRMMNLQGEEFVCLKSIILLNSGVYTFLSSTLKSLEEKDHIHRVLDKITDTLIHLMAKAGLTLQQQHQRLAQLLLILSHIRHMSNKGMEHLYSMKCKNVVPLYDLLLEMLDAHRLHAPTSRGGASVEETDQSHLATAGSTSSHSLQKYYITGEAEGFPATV
Chain of Thyroid hormone receptor beta (Homo sapiens) (P10828 whole entry, looked up): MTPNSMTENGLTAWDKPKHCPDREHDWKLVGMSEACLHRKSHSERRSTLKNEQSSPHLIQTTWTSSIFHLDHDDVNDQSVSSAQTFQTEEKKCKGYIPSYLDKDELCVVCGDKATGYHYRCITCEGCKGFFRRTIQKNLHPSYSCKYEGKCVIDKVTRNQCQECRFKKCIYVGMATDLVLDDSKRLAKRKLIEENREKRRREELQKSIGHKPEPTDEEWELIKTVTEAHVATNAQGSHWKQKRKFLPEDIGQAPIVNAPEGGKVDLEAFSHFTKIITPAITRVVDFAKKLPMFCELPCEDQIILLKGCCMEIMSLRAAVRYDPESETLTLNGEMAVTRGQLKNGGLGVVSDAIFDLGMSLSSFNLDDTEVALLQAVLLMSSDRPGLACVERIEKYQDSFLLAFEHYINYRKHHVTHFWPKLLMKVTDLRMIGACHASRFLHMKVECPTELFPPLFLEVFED
Chain of Peroxisome proliferator-activated receptor alpha (Homo sapiens) (Q07869 whole entry, looked up): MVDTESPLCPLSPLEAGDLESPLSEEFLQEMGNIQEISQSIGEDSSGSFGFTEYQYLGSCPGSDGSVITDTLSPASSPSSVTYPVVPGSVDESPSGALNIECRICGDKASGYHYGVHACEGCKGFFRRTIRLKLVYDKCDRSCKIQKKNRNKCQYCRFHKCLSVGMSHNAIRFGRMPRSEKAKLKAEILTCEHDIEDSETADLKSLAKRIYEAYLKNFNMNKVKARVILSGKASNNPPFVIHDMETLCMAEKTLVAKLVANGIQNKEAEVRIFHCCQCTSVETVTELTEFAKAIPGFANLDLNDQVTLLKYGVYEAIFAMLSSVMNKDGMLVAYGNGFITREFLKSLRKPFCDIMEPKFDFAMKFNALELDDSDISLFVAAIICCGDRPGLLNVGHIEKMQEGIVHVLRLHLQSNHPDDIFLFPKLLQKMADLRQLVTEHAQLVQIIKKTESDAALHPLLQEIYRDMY
Chain of Retinoic acid receptor RXR-alpha (Homo sapiens) (P19793 whole entry, looked up): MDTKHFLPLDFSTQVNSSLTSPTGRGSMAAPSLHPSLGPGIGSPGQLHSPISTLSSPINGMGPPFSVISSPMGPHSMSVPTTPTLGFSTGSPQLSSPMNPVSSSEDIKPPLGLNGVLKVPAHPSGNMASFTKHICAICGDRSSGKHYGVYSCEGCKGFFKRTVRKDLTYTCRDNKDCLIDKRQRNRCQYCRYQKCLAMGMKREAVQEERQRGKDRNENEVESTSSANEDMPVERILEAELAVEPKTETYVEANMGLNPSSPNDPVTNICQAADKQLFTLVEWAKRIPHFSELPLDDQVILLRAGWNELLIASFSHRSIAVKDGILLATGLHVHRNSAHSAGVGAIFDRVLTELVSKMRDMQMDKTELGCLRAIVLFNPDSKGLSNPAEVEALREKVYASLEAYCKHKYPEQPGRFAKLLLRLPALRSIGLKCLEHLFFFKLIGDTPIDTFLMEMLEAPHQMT
Chain of Peroxisome proliferator-activated receptor delta (Homo sapiens) (Q03181 whole entry, looked up): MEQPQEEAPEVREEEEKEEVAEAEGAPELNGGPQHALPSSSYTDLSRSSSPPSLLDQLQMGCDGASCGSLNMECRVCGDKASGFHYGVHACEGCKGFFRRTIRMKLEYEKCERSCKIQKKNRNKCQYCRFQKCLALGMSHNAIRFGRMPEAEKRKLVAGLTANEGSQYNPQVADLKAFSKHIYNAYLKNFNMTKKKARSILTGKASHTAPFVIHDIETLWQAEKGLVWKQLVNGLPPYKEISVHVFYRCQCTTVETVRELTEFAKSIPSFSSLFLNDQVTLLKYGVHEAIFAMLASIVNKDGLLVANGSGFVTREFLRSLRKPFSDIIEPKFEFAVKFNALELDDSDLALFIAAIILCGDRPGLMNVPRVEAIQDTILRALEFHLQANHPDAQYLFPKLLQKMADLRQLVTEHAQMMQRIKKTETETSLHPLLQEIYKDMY

COC(=O)NS(=O)(=O)c1ccc(N)cc1
6.39% and -8.17%: max response [10]
-13.8% and -12.5%: max response [7]
inactive: Potency [1] | Potency [2] | activation [3] -1.43% and 1.04% | outcome [4] | Potency [5] | outcome [6] | Potency [8] | Potency [9] | max response [11] -10.8% and -3.57% | activity change % (negative = inhibition) [12] -3.22% and 3.54% | activation [13] -7.42% and -0.724% | activation [14] -0.0088% and 0.402% | max response [15] 0.635% and -1.36% | Potency [16] | max response [17] 9.3% and -4.17% | max response [18] 0.196% and -9.27% | Potency [19] | max response [20] 2.14% and -3.25%

COc1cnc(OC)n2nc(NS(=O)(=O)c3c(OCC(F)F)cccc3C(F)(F)F)nc12
8.71%: max response [10]
inactive: Potency [1] | Potency [2] | Potency [9] | activity change % (negative = inhibition) [12] 9.04% | activation [13] 1.45% | activation [14] 0.743% | max response [15] -1.19% | max response [17] -2.64% | max response [18] -8.21% | Potency [19] | max response [20] -1.36%

C=CC(=O)OCC(CO)(COC(=O)C=C)COC(=O)C=C
-17.9%: max response [10]
active: Potency [1] 7.94 µM [inconclusive] | Potency [5] 7.08 µM | Potency [16] 16.8 µM and 12.2 µM
inactive: Potency [2] | outcome [6] | max response [17] -24.9%

CCC[CH2][Sn]([CH2]CCC)([O]C(C)=O)[O]C(C)=O
inactive: Potency [1] | activation [3] -12.8% | outcome [4] | Potency [5] | outcome [6] | Potency [8] | Potency [9] | activity change % (negative = inhibition) [12] -21.2% | activation [13] 4.26% | activation [14] -0.036% | max response [15] -2.27% | max response [17] -3.33% | Potency [19] | max response [20] -0.354%
5.61%: max response [7]
active: Potency [2] 0.794 µM | Potency [11] 22.4 µM
2.17%: max response [10]

COc1cc(Cl)c(OC)cc1Cl
inactive: Potency [1] | Potency [2] | activation [3] -1.33% | Potency [5] | outcome [6] | Potency [8] | Potency [9] | activity change % (negative = inhibition) [12] 4.96% | activation [13] -1% | activation [14] -2.48% | max response [15] -0.244% | Potency [16] | max response [17] -1.62% | max response [18] -14.2% | Potency [19] | max response [20] 1.36%
-12.5%: max response [7]

c1cc[n+]2c(c1)-c1cccc[n+]1CC2
inactive: Potency [2] | activation [3] 1.75% | outcome [4] | Potency [5] | outcome [6] | Potency [8] | Potency [9] | max response [11] -20.8% | activity change % (negative = inhibition) [12] 10.8% | activation [14] -0.462% | max response [15] -2.84% | max response [17] 1.16% | max response [18] -11.6%
2.2%: max response [10]
-27.8%: max response [7]
active: Potency [1] 25.1 µM [inhibitor]
